Shown are actives, neighbours in structure and some others; about 5.7% of the full set was active somewhere.
KB-3-1 cytotox – KB-3-1 parental cell cytotoxicity; Potency, µM (top dose mostly 46.1 µM), actives largely listed as cytotoxic; 400,000 tested, 1.4% active; KB-3-1 viability, CellTiter-Glo ATP luminescence, 72 h; further: nearly all actives have a fitted effect of over 60% in size
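Multi-concentration cytotoxicity screen in KB-3-1 cells grown in DMEM lacking phenol red with 10% FBS. After 72 h at 37 °C with compound, ATP-dependent luminescence was recorded.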
KB-V1 cytotox – kills drug-selected multidrug resistant KB-V1 cells. KB-V1 MDR cells viability, CellTiter-Glo, 72 h. Potency, µM (highest dose often 46.1 µM), hits mostly cytotoxic. 400,000 tested, 3.4% active; further: nearly all actives have a fitted effect of over 60% in size
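KB-V1 MDR subline cells in DMEM (phenol-red free, 10% FBS) exposed to compounds in qHTS concentration series for 72 h at 37 degrees C. Viability read by CellTiter-Glo luminescence; concentration-effect curves fitted after normalization and correction.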
HT1080-NT tox – kills 2HG-producing HT-1080-NT fibrosarcoma cells. HT-1080-NT fibrosarcoma viability, CellTiter-Glo ATP luminescence, 48 h. Potency, µM (highest dose often 46.1 µM), hits mostly cytotoxic. 360,000 tested, 1.6% active;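 further: NT is the 2HG producing partner of a matched IDH1 knockdown line; nearly all actives have a fitted effect of over 55% in size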
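Toxicity toward the 2HG-producing NT line was scored as %Activity, normalised to DMSO and no-cell wells, from CellTiter-Glo luminescence after 48 hours' treatment.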
HT1080 IDH1KD tx – kills HT-1080 cells with IDH1 knockdown; HT-1080 IDH1 knockdown viability, ATP luminescence, 48 h; AID 686971; 360,000 tested, 2% active; Potency, µM (titrated, usually from 46.1 µM), usual class: cytotoxic
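% activity derives from luminescence (CellTiter-Glo), normalised to DMSO and no-cell wells. HT-1080-IDH1KD cells, 750/well, had 48 h compound exposure at 37 °C.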
Large screens that a line does not name were inactive; ! = repeats disagree. The call rests on the fitted dose curve; in most records, active means well fitted curve in the direction sought with a large enough effect; inconclusive means small, poorly fitted or top-dose-only effect, or another doubt; inactive means no such curve, though single readings can be large; an effect the other way counts as inactive or inconclusive.

CCOC(=O)c1cc(C)nn1-c1nc(Cl)cc(OC)n1	none
CN(CC(=O)Nc1c(Cl)cccc1Cl)C(=O)c1cc(-c2cccs2)nn1-c1ccccc1	KB-V1 cytotox 4.11µM
Cc1ccc(-n2cc(CN3CCC(CO)(Cc4cccc(C(F)(F)F)c4)CC3)cn2)cc1	KB-3-1 cytotox inconclusive, KB-V1 cytotox inconclusive, HT1080-NT tox 23µM, HT1080 IDH1KD tx 18µM
Cc1nc2nc(C)c(CCC(=O)N3CCc4ccccc43)c(C)n2n1	KB-V1 cytotox 21µM
CSc1ccccc1NC(=O)CSCc1nc2sc(C)c(C)c2c(=O)[nH]1	none
O=C(CN1CCC(c2nc3ccccc3s2)CC1)N1CCCCC1	none
CCc1nc(N2CCCCC2C(=O)O)c2oc3ccccc3c2n1 (stereo unspecified)	none
Cc1ccc2c(CSc3nnc4ccccn34)cc(=O)oc2c1C	KB-V1 cytotox 16µM
CCN(CC)CCn1c(=S)[nH]c2cc(C(=O)NCc3ccccc3Cl)ccc2c1=O	KB-3-1 cytotox inconclusive
O=C(c1ccc(Cl)cc1)C(CN1CCCC1)c1ccccc1 (stereo unspecified)	KB-3-1 cytotox inconclusive, HT1080-NT tox 18.4µM, HT1080 IDH1KD tx 20.6µM
Cc1cc(=O)oc(C)c1C(=O)OC(C(=O)c1ccccc1)c1ccccc1 (stereo unspecified)	KB-V1 cytotox 23.1µM
COC(=O)c1ccc(NC(=O)COc2ccccc2C(=O)Nc2ccccc2)cc1	none (no result: HT1080-NT tox, HT1080 IDH1KD tx)
Cc1onc(-c2c(F)cccc2Cl)c1C(=O)Nc1cccc(Cn2cccn2)c1	KB-V1 cytotox 21µM
COc1ccccc1C(=O)Nc1cccc(OCc2cc(=O)n3c4c(sc3n2)CCCC4)c1	none (no result: HT1080-NT tox, HT1080 IDH1KD tx)
COc1cc2ccccc2cc1C(=O)N(CCN(C)C)c1nc2ccc(C)cc2s1	KB-V1 cytotox inconclusive, HT1080-NT tox 23µM, HT1080 IDH1KD tx 16µM
Cc1sc2ncnc(N3CCC(C(=O)Nc4ccccc4C(C)(C)C)CC3)c2c1C	KB-V1 cytotox inconclusive
COc1ccc(C(=O)C2CCN(CC(=O)Nc3cc(C)cc(C)c3)CC2)cc1	KB-V1 cytotox inconclusive
COc1ccc(S(=O)(=O)c2cc3cc(C(C)(C)C)cc(O)c3oc2=O)cc1	none (no result: HT1080-NT tox, HT1080 IDH1KD tx)
Cc1ccc(C)c(N2CCN(C(=O)CCCOc3cc(=O)n(C)c4ccccc34)CC2)c1	KB-3-1 cytotox inconclusive, KB-V1 cytotox 8.2µM, HT1080 IDH1KD tx inconclusive
Cc1ccccc1-n1sc2cc(F)ccc2c1=O	KB-3-1 cytotox inconclusive, KB-V1 cytotox inconclusive, HT1080-NT tox 18.4µM, HT1080 IDH1KD tx 20.6µM
FC(F)(F)c1nnc2c(Sc3ccccc3)nc3ccc(Cl)cc3n12	KB-3-1 cytotox inconclusive, KB-V1 cytotox inconclusive, HT1080-NT tox 9.2µM
c1ccc(SCc2nc3ccccc3[nH]2)cc1	none
COCCn1nnnc1C(c1cc2cc(C)ccc2[nH]c1=O)N1CCCCCC1 (stereo unspecified)	none
Cc1cc(/C=N\NC(=O)CC(=O)NC2CCCCC2)c(C)n1-c1ccc(Cl)cc1	KB-V1 cytotox 20.6µM, HT1080 IDH1KD tx inconclusive
O=C1CSC2(C(=O)N(Cc3cccc(F)c3)c3ccccc32)N1c1cccc(C(F)(F)F)c1 (stereo unspecified)	KB-3-1 cytotox inconclusive, KB-V1 cytotox 13µM (no result: HT1080-NT tox, HT1080 IDH1KD tx)
CCN(CC)S(=O)(=O)c1cccc(-c2nnc(SCCOc3ccc(Cl)cc3)o2)c1	KB-3-1 cytotox inconclusive, KB-V1 cytotox inconclusive, HT1080 IDH1KD tx inconclusive
CCOc1ccccc1NC(=O)C1CCN(S(=O)(=O)Cc2ccccc2)CC1	none (no result: HT1080-NT tox, HT1080 IDH1KD tx)
CCc1nc2c(OCc3ccccc3)cccn2c1N(C)C(=O)COc1ccccc1	none
O=C(O)c1ccc(N/N=C/c2ccc(-c3cc(Cl)ccc3Cl)o2)cc1	KB-V1 cytotox inconclusive, HT1080-NT tox inconclusive, HT1080 IDH1KD tx 16µM
CCOC(=O)C1=NN(c2ccccc2)C2=NC(C)=C(C(=O)OC)C(c3ccc(C)cc3)N12 (stereo unspecified)	KB-V1 cytotox 15µM
O=C(CSc1nnc(-c2ccco2)n1Cc1ccccc1)c1ccc(F)cc1	KB-V1 cytotox 9.2µM
COc1ccc(CN(C)CC(O)COc2ccc(-c3ccccc3)cc2)cc1OC (stereo unspecified)	KB-3-1 cytotox inconclusive, HT1080-NT tox inconclusive, HT1080 IDH1KD tx 21µM
Cc1oc(-c2ccc(Cl)cc2)nc1CN1CCC(C(=O)NCc2cccs2)CC1	HT1080-NT tox 21µM, HT1080 IDH1KD tx inconclusive
CCOC(=O)c1ccccc1NC(=O)CN(c1ccccc1OC)S(=O)(=O)c1ccc(C)cc1	none (no result: HT1080-NT tox, HT1080 IDH1KD tx)
Cc1cc(=O)oc2cc(OCc3ccccc3)ccc12	none
Cc1c(/C=N/NC(=O)CNc2ccccc2)c2ccccn2c1C(=O)c1ccccc1	KB-3-1 cytotox inconclusive, KB-V1 cytotox 3.66µM
O=c1c2cn[nH]c2nc(SCc2ccccc2F)n1-c1ccc(Br)cc1	HT1080 IDH1KD tx 18µM
O=C1C(=O)c2cccnc2-c2ncccc21	KB-3-1 cytotox 3.7µM, KB-V1 cytotox 18µM, HT1080-NT tox 1µM, HT1080 IDH1KD tx 0.58µM
COc1cccc(CNC(=O)COC(=O)CNC(=O)c2ccc(-c3ccccc3)cc2)c1	KB-V1 cytotox inconclusive
O=C(NCC1CC1)c1cc2c(c(-c3cccc(-c4ccccc4F)c3)n1)[C@H](CCO)N(C(=O)CC1CC1)C2	KB-3-1 cytotox inconclusive, KB-V1 cytotox inconclusive, HT1080-NT tox 23.1µM, HT1080 IDH1KD tx inconclusive
CCOC(=O)c1cnc2c(c(C)nn2C)c1Oc1ccc(Cl)cc1	KB-3-1 cytotox inconclusive, KB-V1 cytotox 3.26µM
COc1cccc(CNC(=O)c2[nH]c3cc(C)ccc3c2Sc2ccccc2)c1	none (no result: HT1080-NT tox, HT1080 IDH1KD tx)
COc1ccc(CNCC(O)(c2ccccc2)c2ccc(Cl)cc2)cc1 (stereo unspecified)	KB-3-1 cytotox inconclusive, KB-V1 cytotox 13µM, HT1080-NT tox inconclusive
COc1ccc(C(=O)C(CN2CCCC2)c2ccccc2)cc1 (stereo unspecified)	KB-3-1 cytotox 7.08µM, KB-V1 cytotox 7.08µM, HT1080-NT tox 11.2µM, HT1080 IDH1KD tx 12.6µM
CC(Sc1n[nH]c(N)n1)C(=O)C12CC3CC(CC(C3)C1)C2 (stereo unspecified)	none
CCN1CCN(C(c2cccc(OC)c2)c2c(O)cc(C)n(Cc3ccco3)c2=O)CC1 (stereo unspecified)	none (no result: HT1080-NT tox, HT1080 IDH1KD tx)
Nc1nc(Nc2ccccc2F)sc1C(=O)c1ccc(Cl)cc1	none (no result: HT1080-NT tox, HT1080 IDH1KD tx)
Cc1cc(C)c(S(=O)(=O)Nc2cnc3ccccc3c2)c(C)c1	KB-V1 cytotox 14.6µM
C=CCn1c(SCC(=O)Nc2cc(C)ccc2OC)nnc1-c1ccco1	none
Cc1onc(-c2c(F)cccc2Cl)c1C(=O)OCC(=O)Nc1cccc(S(=O)(=O)N(C)C)c1	KB-3-1 cytotox inconclusive, KB-V1 cytotox 4.1µM
